Results filed as inconclusive are left out. The source made the active and inactive calls. Calls follow the shape of the dose curve; as a rule, active = well fitted cell-killing curve with a large enough effect in the repeat runs; inconclusive = weak or mixed curves, or effect the other way; inactive = flat fitted curve, though single readings scatter.
Assay: qHTS assay to identify small molecule antagonists of the retinoid acid receptor (RAR) signaling pathway - cell viability counter screen (AID 1159551); also: nearly all actives have a fitted effect of over 35% in size
Conditions: C3RL4 cells viability, ATP luminescence (CellTiter-Glo), 6 h; series mostly up to 92.4 µM; activity change, negative = cytotoxicity: at the top concentration
Summary of the method: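 Following overnight attachment, C3RL4 reporter cells received DMSO-dissolved compounds and then retinol (1 uM final). Six hours later at 37 C, ATP content was measured by CellTiter-Glo luminescence.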
% is scaled to controls: 0 for no effect and ±100 for the full control effect; potency is read from the fitted curve at half-maximal effect.

SMILES | activity change, negative = cytotoxicity | Potency
Cc1cc(C2CCCCC2)n(O)c(=O)c1 | 2.77% [at 42.5 µM] (inactive) | –
CCc1cc(Cc2cc(CC)c(N)c(CC)c2)cc(CC)c1N | -5.34% (inactive) | –
CC1(C)CCC(C)(C)c2cc(C(=O)Nc3ccc(C(=O)O)cc3)ccc21 | -3.01% (inactive) | –
COc1cccc2c1C(=O)c1c(O)c3c(c(O)c1C2=O)C[C@@](O)(C(=O)CO)C[C@@H]3O[C@H]1C[C@H](N)[C@H](O[C@@H]2CCCCO2)[C@H](C)O1 | -7.72% [at 42.5 µM] (inactive) | –
CNc1ccc(O)cc1 | – | 27.3 µM (active)
CCN1/C(=C/C=C/c2sc3ccccc3[n+]2CC)Sc2ccccc21 | – | 14.6 µM (active)
OCc1c[nH]c2ccccc12 | 2.03% (inactive) | –
CCC(C)Nc1ccc(NC(C)CC)cc1 (configuration not stated) | – | 39.3 µM (active)
CCCCCCCCS(=O)C(C)Cc1ccc2c(c1)OCO2 (configuration not stated) | -4.6% (inactive) | –
O=C(OC[C@H]1O[C@@H](OC(=O)c2cc(O)c(O)c(OC(=O)c3cc(O)c(O)c(O)c3)c2)[C@H](OC(=O)c2cc(O)c(O)c(OC(=O)c3cc(O)c(O)c(O)c3)c2)[C@@H](OC(=O)c2cc(O)c(O)c(OC(=O)c3cc(O)c(O)c(O)c3)c2)[C@@H]1OC(=O)c1cc(O)c(O)c(OC(=O)c2cc(O)c(O)c(O)c2)c1)c1cc(O)c(O)c(OC(=O)c2cc(O)c(O)c(O)c2)c1 | -3.41% [at 19 µM] (inactive) | –
Cc1c(C)c2c(c(C)c1OC(=O)CCC(=O)O)CC[C@@](C)(CCC[C@H](C)CCC[C@H](C)CCCC(C)C)O2 | -1.72% (inactive) | –
CCCC(=O)OC[C@@H](OC(=O)CCC)[C@@H](OC(=O)CCC)[C@H](Cn1c2nc(=O)[nH]c(=O)c-2nc2cc(C)c(C)cc21)OC(=O)CCC | -2.61% [at 42.5 µM] (inactive) | –
